Molecules are shown by their SMILES. Hit rate of the full screen: of about 69,000 compounds, about 950 (1.4%) showed an effect of 50% or more. Many of the other results were omitted from the sample, so strong results are more common in it than they were.

The test system of the assay is Mycobacterium tuberculosis. As to the kind of experiment: Cornell M. t heat shock assay. Further: in the data most compounds retested in dose-response had high values. Type of assay: functional, organism-based. Also noted: dose or concentration left out as unconfirmed.
For `COCCNC(=O)[C@H]1CN(Cc2sccc2C)C[C@H]2OCC[C@@H]12.O=C(O)C(F)(F)F`, the “Percent Effect” value is reported as -45.09%. Regarding `O=C(O)C(F)(F)F.O=C(O)C(F)(F)F.O=C(O)C(F)(F)F.c1cnn(C[C@@H]2C[C@@H]3CN(CC4CC4)CC[C@@H]3N2c2nccs2)c1`, the “Percent Effect” value is -5.195%. To `O=C(O)c1cc(/C=C/c2ccc3ccccc3c2)ncn1` belongs 55.05%; to `Cl.O=C1CC2(CCCNC2)C(=O)N1Cc1cccc(F)c1` (stereo unspecified), -11.34%; to `CS(=O)(=O)N1CCc2ccc(=O)n(CCN3CCCC3)c2CC1.O=C(O)C(F)(F)F`, 21.99%. In the case of `Cc1nnc(CSc2n[nH]c(-c3ccccn3)n2)o1`, the “Percent Effect” value is 13.15%. The figure for `CCc1ccc(CN2CCc3ncnc(-c4cccnc4)c3CC2)o1.O=C(O)C(F)(F)F.O=C(O)C(F)(F)F` is -16.65%; for `CNC(=O)CN1CCOCC2(CCCN(Cc3ccsc3)C2)C1.O=C(O)C(F)(F)F.O=C(O)C(F)(F)F` (stereo unspecified) it is -10.69%; for `CCC(=O)N1CCC(c2cncc(Oc3cccnc3)n2)CC1` it is -19.43%. To `C=Cc1ccc(CN2C(=O)C3(CCNCC3)Nc3ccccc32)cc1` belongs 97.35%; to `O=C1C(CS(=O)(=O)Nc2ccccc2)=NC(=O)n2cccc21`, -27.85%; to `CN(C(=O)C(c1c(F)cccc1Cl)N(C)C)c1nccs1` (stereo unspecified), -3.774%. To `CC(C1CCN(Cc2c(Cl)cncc2Cl)CC1)N1CCOCC1` (stereo unspecified) belongs -44.11%; to `O=C(CC1CC1)N1C[C@@H]2CCN(c3cnccn3)C[C@@H]2C1.O=C(O)C(F)(F)F`, -16.38%; to `Cc1nc(C2CCCN2Cc2cc(Cl)c3c(c2)OCO3)no1` (stereo unspecified), 23.975%. `COc1cc(Oc2ncccc2C(F)(F)F)ccc1CN1CCCC1`: the “Percent Effect” value was determined as 53%. The figure for `O=C(Cc1ccccn1)N1CCN2C[C@H](Oc3cncnc3)C[C@H]2C1.O=C(O)C(F)(F)F.O=C(O)C(F)(F)F` is 3.514%; for `Cn1cccc1CN1CCc2ncnc(-c3cccnc3)c2CC1` it is -25.32%. The figure for `COCc1cccc(S(=O)(=O)Nc2ncc(C)s2)c1` is 15.26%; for `Cc1cc(C(=O)N2CCC3(CC2)CN(CCN(C)C)C(=O)O3)nc(C)n1` it is 14.38%; for `Cc1cnn(CC2CCCCN2CC(=O)Nc2nncs2)c1` (stereo unspecified) it is 18.17%. The figure for `CN(C(=O)C1CCCCC1)[C@@H]1CCC[C@@H](N2CCOCC2)[C@@H]1O` is -6.532%; for `CCCN(CC)c1cc(C2CCNCC2)nc(C)n1` it is -15.84%; for `Cc1nn(C)c2nc(-c3ccccn3)nc(NCCCOC(C)C)c12` it is 98.39%. For `CCN1CCOCC12CCN(c1cnccn1)CC2.O=C(O)C(F)(F)F`, the “Percent Effect” value came to -4.677%. To `COCCN1CCO[C@H]2CN(Cc3cccc(C)n3)C[C@H]21.O=C(O)C(F)(F)F.O=C(O)C(F)(F)F` belongs -1.731%; to `CC(Cn1cccn1)NCc1csc(COc2ccc(F)cc2)n1` (stereo unspecified), 104%. To `CCC1COCCN1C(=O)NCc1nccn1Cc1ccccc1` (stereo unspecified) belongs -21.62%. With `CNc1cc(CCNS(=O)(=O)c2ccccc2)nc(-c2ccccn2)n1`, the “Percent Effect” value came to 99.14%. To `CCN(CC)S(=O)(=O)CC(=O)N1CCc2ccc(F)cc21` belongs -19.64%; to `CO[C@H]1C[C@@H]2CN(C(=O)c3cc4ccc(F)cc4[nH]3)C[C@@H]2C1`, 35.64%.

For `CC(C)N1CCCC(CN(C)c2ccc(Cn3ccnc3)cn2)C1` (stereo unspecified), the “Percent Effect” value is reported as -4.084%.

Turning to `CCOCCOC(C)C(=O)Nc1nccn1Cc1ccccc1` (stereo unspecified), the “Percent Effect” value was 28.47%.

Turning to `CC(C)c1nnc2n1CC(CNCc1ccncc1)CC2` (stereo unspecified), the “Percent Effect” value was 107%.

For the compound `CCc1nc(N2CCCC(CCCOC)C2)c2cnn(C)c2n1` (stereo unspecified), the “Percent Effect” value is listed as -4.574%.

For the compound `CCc1nnc2n1CC(CNCc1nc(C)c(C)o1)CC2` (stereo unspecified), the “Percent Effect” value was found to be -15.23%. Turning to `Cc1cc(C2CCCN2Cc2cccc(C(=O)Nc3nccs3)c2)no1` (stereo unspecified), the “Percent Effect” value came to -4.082%. To `CN1CCN(Cn2nc(-c3cccs3)ccc2=O)CC1` belongs 6.699%; to `CN1CCCN(C(=O)c2ccc3c(c2)nc(N2CCOCC2)n3C)CC1`, 98.19%. On to `Cc1nnc([C@]23COC[C@H]2CN(S(=O)(=O)c2cccnc2)C3)o1.O=C(O)C(F)(F)F`, for which the “Percent Effect” value is recorded as 48.22%.

Consider `Cc1nc(CN2CCO[C@@H]3CN(Cc4ccccn4)CC[C@@H]3C2)cs1.O=C(O)C(F)(F)F.O=C(O)C(F)(F)F`, for which the “Percent Effect” value is recorded as -0.9653%. To `Cc1nc2ccccc2nc1CN1CCCC1Cn1cccn1` (stereo unspecified) belongs 61.51%. The figure for `Cc1nn(C)c2nc(-c3ccccn3)nc(NCCC3CCCN3C)c12` (stereo unspecified) is -21.22%; for `CCOC(=O)N1CC(=O)N(Cc2cccc(OC)c2OC)CC(O)C1` (stereo unspecified) it is 45.58%.

Turning to `CCOC1CC2(CCN(C(=O)COC)CC2)c2cc(C)ccc21` (stereo unspecified), the “Percent Effect” value came out at -4.26%.

On to `CC(Nc1nc(-c2ccccc2)nc2c1CCNCC2)c1cccnc1` (stereo unspecified), for which the “Percent Effect” value is given as 73.2%. `O=C(O)C(F)(F)F.O=C(c1ccco1)N1CC[C@@H]2CN(C3CCOCC3)CCO[C@@H]2C1`: the “Percent Effect” value was found to be 13.99%. As for `CC(C)OCc1nn(C)c2c1CN(Cc1cccs1)CC2.O=CO`, the “Percent Effect” value was determined as 3.631%. The figure for `CC(C)(O)CN1CC(C)(C)CN(C(=O)CCc2ccccc2)CC1=O` is 52.03%; for `NCC1CCC2(CCN(C(=O)c3ccccn3)CC2)CO1.O=C(O)C(F)(F)F.O=C(O)C(F)(F)F` (stereo unspecified) it is 3.829%; for `FC(F)(F)c1ccc(-c2noc3c2CN(CC2CCCO2)CC3)cc1` (stereo unspecified) it is 46.47%. Take `O=C(NC1CCCC1)c1nc2c(o1)CN(C(=O)CO)C2`: the “Percent Effect” value was 10.14%. The figure for `CCS(=O)(=O)N1CC[C@H]2CO[C@H](CN(C)C)[C@H]2C1.O=C(O)C(F)(F)F` is -39.84%; for `CCCS(=O)(=O)N1C[C@@H](Oc2ncccc2F)[C@H]2OCCC[C@H]21.O=C(O)C(F)(F)F` it is -14.35%; for `COCCOc1ccc(NC(=O)C2CC(=O)N(C)C2)cn1` (stereo unspecified) it is 4.167%. The figure for `CCCN(Cc1cnc2ccccc2n1)Cc1ccccc1OC` is 19.04%. On to `CN(C)CCN1CCCC12CCN(C(=O)c1ccncc1)CC2.O=C(O)C(F)(F)F.O=C(O)C(F)(F)F`, for which the “Percent Effect” value is listed as 6.106%. As for `COCCN1CCC2(CC1)CN(C(=O)N(C)C)c1ccc(C)cc12.O=C(O)C(F)(F)F`, the “Percent Effect” value is reported as -10.15%. To `Cc1cccc(CN2CCC3(CCN(c4ncccn4)C3)C2=O)c1` (stereo unspecified) belongs -17.59%; to `O=C(O)C(F)(F)F.c1cc(-c2ccc3nc(C4CCN(CC5CC5)CC4)nn3c2)cs1`, -34.74%. To `Cc1cnn(CC2CN(Cc3nc(-c4ccoc4)no3)CCO2)c1` (stereo unspecified) belongs 8.998%.

(Values after ChEMBL document CHEMBL3988442, “University of Dundee, Small-Polar-MMV Screening Library” (2021).)
